This is part of a sample that, as a whole, favours compounds with a hit. Of some 83,000 tested, about 20% had one in any assay.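 Growth was measured after 48 h exposure to one concentration of compound in 96-well plates. Values under 10 count as active.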 A number with no mark means an inactive call. The source made the active and inactive calls.
Tested on: SK-MEL-5 melanoma
Assay: NCI-60 one-dose screen, 48 h (100 = growth as untreated, 0 = no growth, -100 = all killed)
Details: 10 µM unless noted

Question: How did the growth turn out when `O=[N+]([O-])c1ccc(N/N=C/c2c(O)ccc3ccccc23)nc1` was run?
Answer: The growth was 40%.

Question: Which growth does the source give for `COc1cc(/C=C/c2nnc(-c3cc(-c4ccccc4)n[nH]3)o2)cc(OC)c1OC` here?
Answer: The growth was 84.5%.

Question: With `COc1cc2c(-c3nc4cc(Cl)c(F)cc4s3)cc(=O)oc2c(C)c1OC` as the compound, how does the growth read?
Answer: Its growth is -84.2% (active).

Question: For `COc1cccc(-c2nnc(N)o2)c1`, which growth is on record?
Answer: Its growth is 99.3%.

Question: With `CSc1nc2c(c(=O)n1C)C(c1ccccc1)C1=C(N2)/C(=C/c2ccccc2)CCC1` (stereo unspecified) as the compound, how does the growth read?
Answer: The growth was 40%.

Question: With `C[N+]1(CCC[N+]2(C)C[C@@H]3[C@H](C2)[C@@H]2C=C[C@H]3C2)CCOCC1` (stereo partly specified) as the compound, how does the growth read?
Answer: Its growth is 106%.

Question: With `O=C(CCc1nnc(SCc2ccccc2)s1)c1nc2ccccc2[nH]1` as the compound, how does the growth read?
Answer: Its growth is 99.4%.

Question: For `c1csc([C@@H]2C[C@@H]3Cc4ccc5ccccc5c4N2O3)c1`, which growth is on record?
Answer: The growth was 101%.

Question: For `O=C1/C(=C/c2ccc([N+](=O)[O-])s2)Oc2ccc(Br)cc21`, which growth is on record?
Answer: The growth was -89.1% (active).

Question: Which growth does the source give for `CCCCCCC(C)(O)c1ccccc1` (stereo unspecified) here?
Answer: The growth was 109%.

Question: Which growth does the source give for `COc1cccc2c1O/C(=C\c1c([N+](=O)[O-])ncn1C)C2=O` here?
Answer: The growth was 102%.

Question: With `CCCc1cc(=O)n2c(C(=O)Nc3ccccc3OC)c(C(=O)Nc3ccc(F)cc3)sc2n1` as the compound, how does the growth read?
Answer: The growth was 45.4% [30 µM].

Question: How did the growth turn out when `C=Cc1nn2c(CCC(=O)c3nc4ccccc4[nH]3)nnc2s1` was run?
Answer: The growth was 98.2%.

Question: `CCOC(=O)C(C(C)=O)c1nc2sc3cc(Cl)ccc3n2c(=N)c1C#N` (stereo unspecified) was tested. Which growth did it give?
Answer: The growth was 73.9%.

Question: How did the growth turn out when `COc1ccc2nccc(/C=C/c3ccnc4ccc(OC)cc34)c2c1` was run?
Answer: Its growth is 116%.

Question: Which growth does the source give for `COc1ccc(-c2c(-c3cc(OC)c(OC)c(OC)c3)noc2N)cc1` here?
Answer: Its growth is -60.7% (active).

Question: How did the growth turn out when `COc1ccc(-c2cc(C(=O)Nc3nc4cc(C)c(C)cc4s3)nc3cc(-c4ccccc4)nn23)cc1OC` was run?
Answer: Its growth is 110%.

Question: For `COc1ccc(-c2cc(Cc3cccs3)c(=O)n(Cn3ccc4ccccc43)n2)cc1`, which growth is on record?
Answer: Its growth is 104%.

Question: `COc1ccc(-c2cc(Cc3cccs3)c(=O)n(Cn3cncn3)n2)cc1` was tested. Which growth did it give?
Answer: Its growth is 92.9%.

Question: With `Cn1c(=O)c2c(nc(Br)n2CCC(=O)Nc2ccc(F)cc2)n(C)c1=O` as the compound, how does the growth read?
Answer: Its growth is 111%.

Question: With `COc1ccc(/C=C/C(=O)Nc2cccnc2Nc2ccc(F)cc2)cc1` as the compound, how does the growth read?
Answer: Its growth is 87.2%.

Question: For `O=C1NCC(Nc2ccc(Br)cc2Cl)C(=O)N1` (stereo unspecified), which growth is on record?
Answer: Its growth is 104%.

Question: Which growth does the source give for `CC/C=C\C=C/C(=O)N/C=C/CC1Cc2cccc(O)c2C(=O)O1` (stereo unspecified) here?
Answer: Its growth is 13%.

Question: How did the growth turn out when `Cc1cc(C)c2c(c1)N1OC(C2)C[C@H]1/C=C/c1ccccc1` (stereo partly specified) was run?
Answer: The growth was 93.7%.

Question: With `N#Cc1cnc2cc(OC[C@H](O)CO)c(NC(=O)CC3CSSC3)cc2c1Nc1ccc(OCc2cccc(F)c2)c(Cl)c1` as the compound, how does the growth read?
Answer: The growth was -95.9% (active).

Question: Which growth does the source give for `COc1ccc(OC)c2c1[nH]c(=O)c1c3ccccc3cn21` here?
Answer: The growth was -98.8% (active).

Question: For `COC(=O)CCC1=C(C)/C(=C/c2[nH]c(-c3ccc[nH]3)cc2OC)N=C1C`, which growth is on record?
Answer: Its growth is -92% (active).

Tested on: UACC-62 melanoma
Assay: as above
Details: 10 µM unless noted

Question: For `O=[N+]([O-])c1ccc(N/N=C/c2c(O)ccc3ccccc23)nc1`, which growth is on record?
Answer: Its growth is 41.7%.

Question: For `COc1cc(/C=C/c2nnc(-c3cc(-c4ccccc4)n[nH]3)o2)cc(OC)c1OC`, which growth is on record?
Answer: Its growth is 92.9%.

Question: With `COc1cccc(-c2nnc(N)o2)c1` as the compound, how does the growth read?
Answer: Its growth is 99.5%.

Question: With `CSc1nc2c(c(=O)n1C)C(c1ccccc1)C1=C(N2)/C(=C/c2ccccc2)CCC1` (stereo unspecified) as the compound, how does the growth read?
Answer: The growth was 58.2%.

Question: How did the growth turn out when `CCCCCCC/C(=N\N=C(N)N)c1ccc(O)cc1` was run?
Answer: Its growth is 51.4%.

Question: For `CCOC(=O)c1c(NC(=O)C2CCCCC2C(=O)O)sc2c1CCCC2` (stereo unspecified), which growth is on record?
Answer: Its growth is 103%.

Question: `C[N+]1(CCC[N+]2(C)C[C@@H]3[C@H](C2)[C@@H]2C=C[C@H]3C2)CCOCC1` (stereo partly specified) was tested. Which growth did it give?
Answer: Its growth is 97.7%.

Question: How did the growth turn out when `O=C(CCc1nnc(SCc2ccccc2)s1)c1nc2ccccc2[nH]1` was run?
Answer: Its growth is 84.8%.

Question: Which growth does the source give for `c1csc([C@@H]2C[C@@H]3Cc4ccc5ccccc5c4N2O3)c1` here?
Answer: The growth was 79.7%.

Question: `O=C1/C(=C/c2ccc([N+](=O)[O-])s2)Oc2ccc(Br)cc21` was tested. Which growth did it give?
Answer: The growth was -83.4% (active).

Question: With `CCCCCCC(C)(O)c1ccccc1` (stereo unspecified) as the compound, how does the growth read?
Answer: Its growth is 96.5%.

Question: For `CCOC(Cc1c(N)[nH]c(=S)[nH]c1=O)OCC`, which growth is on record?
Answer: Its growth is 104%.

Question: With `CCN1C2=C(SC(=S)C1=C1SC(C(=O)OC)=C(C(=O)OC)S1)SC(=Nc1ccc(OC)cc1)C2=O` as the compound, how does the growth read?
Answer: The growth was -76.8% (active).

Question: With `CCOc1nc(-c2ccccc2)cc2c(O)c(-c3nnco3)[nH]c(=O)c12` as the compound, how does the growth read?
Answer: The growth was 56.9%.

Question: `COc1cccc2c1O/C(=C\c1c([N+](=O)[O-])ncn1C)C2=O` was tested. Which growth did it give?
Answer: Its growth is 109%.

Question: With `CCCc1cc(=O)n2c(C(=O)Nc3ccccc3OC)c(C(=O)Nc3ccc(F)cc3)sc2n1` as the compound, how does the growth read?
Answer: Its growth is 66.6% [30 µM].

Question: Which growth does the source give for `C=Cc1nn2c(CCC(=O)c3nc4ccccc4[nH]3)nnc2s1` here?
Answer: Its growth is 102%.

Question: With `CCOC(=O)C(C(C)=O)c1nc2sc3cc(Cl)ccc3n2c(=N)c1C#N` (stereo unspecified) as the compound, how does the growth read?
Answer: The growth was 67.8%.

Question: Which growth does the source give for `COc1ccc2nccc(/C=C/c3ccnc4ccc(OC)cc34)c2c1` here?
Answer: The growth was 109%.

Question: For `COc1ccc(-c2c(-c3cc(OC)c(OC)c(OC)c3)noc2N)cc1`, which growth is on record?
Answer: The growth was 43.9%.

Question: How did the growth turn out when `COc1ccc(-c2cc(C(=O)Nc3nc4cc(C)c(C)cc4s3)nc3cc(-c4ccccc4)nn23)cc1OC` was run?
Answer: The growth was 107%.

Question: For `COc1ccc(-c2cc(Cc3cccs3)c(=O)n(Cn3ccc4ccccc43)n2)cc1`, which growth is on record?
Answer: The growth was 87.7%.

Question: Which growth does the source give for `COc1ccc(-c2cc(Cc3cccs3)c(=O)n(Cn3cncn3)n2)cc1` here?
Answer: Its growth is 86.2%.

Question: With `COc1ccc(/C=C/C(=O)Nc2cccnc2Nc2ccc(F)cc2)cc1` as the compound, how does the growth read?
Answer: Its growth is 86.6%.

Question: Which growth does the source give for `O=C1NCC(Nc2ccc(Br)cc2Cl)C(=O)N1` (stereo unspecified) here?
Answer: Its growth is 101%.

Question: How did the growth turn out when `CC/C=C\C=C/C(=O)N/C=C/CC1Cc2cccc(O)c2C(=O)O1` (stereo unspecified) was run?
Answer: The growth was 61.4%.

Question: With `Cc1cc(C)c2c(c1)N1OC(C2)C[C@H]1/C=C/c1ccccc1` (stereo partly specified) as the compound, how does the growth read?
Answer: Its growth is 88%.

Question: With `Cc1cc(=O)n2n1-c1ccc(Cl)cc1NC(=O)C2` as the compound, how does the growth read?
Answer: The growth was 107%.

Question: With `CC[C@H](C)C(=O)O[C@H]1C[C@@H](C)C=C2C=C[C@H](C)[C@H](CC[C@@H]3C[C@@H](O)CC(=O)O3)[C@H]21` as the compound, how does the growth read?
Answer: The growth was 23.7%.

Question: `O=C1/C(=C/c2ccc([N+](=O)[O-])o2)Oc2ccc(Br)cc21` was tested. Which growth did it give?
Answer: The growth was 34.8%.

Question: `O=C1NCN(c2ccccc2)C12CCN(CCCC(c1ccc(F)cc1)c1ccc(F)cc1)CC2` was tested. Which growth did it give?
Answer: Its growth is 78.2%.

Question: For `COc1ccc(OC)c2c1[nH]c(=O)c1c3ccccc3cn21`, which growth is on record?
Answer: Its growth is -100% (active).

Question: Which growth does the source give for `COc1cc(C2CC(=O)Nc3c2cc(Br)c2ccccc32)cc(Br)c1OC` (stereo unspecified) here?
Answer: The growth was 51.7%.

Question: Which growth does the source give for `COC(=O)CCC1=C(C)/C(=C/c2[nH]c(-c3ccc[nH]3)cc2OC)N=C1C` here?
Answer: Its growth is -49.6% (active).

Reference: PubChem BioAssay (NCI)
